Source: PubChem
An excerpt weighted towards active compounds, which were near 2.3% of everything screened.
M1 ag parental = counter-screen for M1 agonists: effect in parental CHO-K1 cells; Fluo-8 calcium fluorescence; scaled to maximal ATP response, vehicle zero; activation, % at 3 µM; 360,000 compounds, 0.48% hits; AID 602248, 2012; in the data active means activation above about 15%;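 further: untransfected CHO-K1 host cells lacking M1 receptor as counterscreen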
M1 PAM parental = nonselective calcium activators in parental CHO-K1 cells, primary screen, counter-screen for M1 PAM project, cell-based, Fluo-8 calcium fluorescence, full deck, 1536-well. ATP EC20; 0% at ATP EC20, 100% at ATP max. activation, % at 3 µM. 360,000 compounds, 0.02% hits;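 active means activation above the run cutoff, the mean activation of all test compounds plus 3 SD, cut at about 40% in these data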;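 further: peak over basal fluorescence ratio in a 140 s read after ATP addition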
M1 antag = human M1 muscarinic receptor antagonists, primary screen, CHO-K1 cells, Fluo-8 calcium fluorescence, 1536-well. inhibition, % at 3 µM. Muscarinic acetylcholine receptor M1 (Homo sapiens), P11229. CHO-K1 hM1, ACh EC80 antagonist. 360,000 compounds, 1.3% hits;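 active means percent inhibition above its own plate's cutoff, namely the mean of that plate's compound wells plus 3 SD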;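 further: peak over basal fluorescence ratio during 140 s after agonist addition; 0% = ACh EC80 plus DMSO and 100% = DMSO alone without agonist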
Target sequence (P11229 whole entry, looked up): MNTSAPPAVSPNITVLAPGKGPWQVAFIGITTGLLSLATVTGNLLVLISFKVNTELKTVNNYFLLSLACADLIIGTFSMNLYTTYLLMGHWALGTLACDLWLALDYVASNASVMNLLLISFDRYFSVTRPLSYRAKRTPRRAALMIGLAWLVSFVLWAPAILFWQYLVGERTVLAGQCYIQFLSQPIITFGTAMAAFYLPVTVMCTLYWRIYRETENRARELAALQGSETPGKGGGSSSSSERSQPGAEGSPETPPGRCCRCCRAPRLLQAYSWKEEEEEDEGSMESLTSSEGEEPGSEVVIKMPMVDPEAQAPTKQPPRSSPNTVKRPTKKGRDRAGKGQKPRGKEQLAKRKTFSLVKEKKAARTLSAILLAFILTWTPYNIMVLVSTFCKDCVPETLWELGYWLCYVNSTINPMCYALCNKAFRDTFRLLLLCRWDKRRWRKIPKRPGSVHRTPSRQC
CHO-K1 Ca antag = M1 antagonist counterscreen hit in parental CHO-K1 cells; 360,000 compounds, 0.6% hits; ATP-induced calcium, Fluo-8 fluorescence; inhibition, % at 3 µM;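 active means inhibition above a per-plate cutoff, the plate's mean sample inhibition plus 3 SD, cut at about 24% in these data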;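 further: 0% = DMSO plus EC80 ATP and 100% = DMSO alone without ATP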
M1 PAM = human M1 muscarinic receptor positive allosteric modulators, primary screen, CHO-K1 cells, Fluo-8 calcium fluorescence, 1536-well | 360,000 compounds, 0.088% hits | CHO-K1 hM1, ACh EC20; 0% = ACh EC20, 100% = maximal ACh | Muscarinic acetylcholine receptor M1 (Homo sapiens), P11229 | activation, % at 3 µM; in the data active means activation above about 19%, passing the limit was not always enough
CHRM1 agonist = human M1 muscarinic receptor agonists, primary screen, Fluo-8 calcium fluorescence, CHO-K1 cells, HTS. Muscarinic acetylcholine receptor M1 (Homo sapiens), P11229. CHO-K1 hM1, agonist mode; 0% DMSO, 100% acetylcholine EC100. activation, % at 3 µM. 360,000 compounds, 0.33% hits. AID 588814, 2011;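 active means activation above the run's mean compound activation plus 3 SD, cut at about 16% in these data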;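 further: peak over basal fluorescence ratio within a 140 s kinetic read after compound addition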
Starred values were filed as active, the others as inactive.

SMILES	M1 ag parental	M1 PAM parental	M1 antag	CHO-K1 Ca antag	M1 PAM	CHRM1 agonist
O=C(O)c1cccc(Cn2cc(Br)cn2)c1	0	2	-7	1	-4	-2
COc1cccc(C(=O)C2CCCN(Cc3cccc(OCCO)c3)C2)c1 (stereo unspecified)	1	4	2	-6	-4	-11
COc1ccc(C(=O)NCC(c2ccco2)N2CCc3ccccc32)cc1 (stereo unspecified)	-1	18	-18	-11	7	-6
CC(=O)c1c(C)[nH]c(C(=O)CN2CCN(S(=O)(=O)c3ccccc3[N+](=O)[O-])CC2)c1C	19*	9	3	-15	-13	1
O=C(CCCCN1CCCCC1)c1ccc2c(c1)Cc1ccccc1-2	13	9	19	2	-9	-3
CCOC(=O)C1CCN(C(=O)CNC(=O)c2nn(-c3ccc(OC)c(Cl)c3)c(=O)c3ccccc23)CC1	4	3	7	5	2	-8
Cc1n[nH]c(=S)n1/N=C/c1ccc(OCc2ccc(Cl)cc2)cc1	0	-8	2	25*	1	-3
O=[N+]([O-])c1ccc(-n2nncc2-c2ccc(Cl)cc2)cc1	0	4	-1	-20	6	-7
COc1ccc(NC(=O)CCc2nnc3ccc(NCc4ccco4)nn23)cc1	1	20	20	-14	26*	-1
COc1ccc(OC)c(NC(=O)c2cnc(Nc3ccccc3OC)c3ccccc23)c1	-1	30	-5	-20	3	-4
COc1ccc(S(=O)(=O)NCC2CCCN(Cc3ccc(OC)cc3F)C2)cc1 (stereo unspecified)	1	23	-3	-15	2	-14
CCN(CC)S(=O)(=O)c1ccc(C)c(NC(=O)CNc2cccc(S(=O)(=O)N3CCOCC3)c2)c1	9	3	3	11	-2	-1
CCn1nc(C)c(CN2CCCC(CO)(Cc3ccccc3)C2)c1C (stereo unspecified)	0	11	-8	-12	2	-8
C[C@H](CO)N1C[C@H](C)[C@@H](CN(C)Cc2ccccc2)Oc2c(NC(=O)c3ccncc3)cccc2C1=O	1	-6	-4	-10	2	-6
Cn1ccnc1C1CCCCN1Cc1nc(-c2ccc(Cl)cc2)no1 (stereo unspecified)	2	-2	32*	-11	-19	-7
Cc1ccc(C(=O)NCCSc2snnc2C)cc1	0	-5	2	43*	-5	-5
CN(C)CCCN1c2ccc(O)cc2Sc2ccc(Cl)cc21	4	1	100*	-2	-31	-4
CC(C)=CC(=O)O[C@@H]1Cc2cc3ccc(=O)oc3cc2OC1(C)C	-1	18	9	-13	-9	-3
COc1ccccc1N1CCN(CC(=O)Nc2ccccc2C(=O)NC(C)c2ccccc2)CC1 (stereo unspecified)	6	5	35*	0	-19	7
CCCCCCN[C@H]1CCC2C3CC=C4C[C@@H](O)CC[C@]4(C)C3CC[C@@]21C (stereo partly specified)	5	14	90*	-11	-30	-4
CC(=O)Oc1cc2c(cc1Cl)C1(CC(c3ccccc3Cl)O2)CC(C)(C)NC(=S)N1 (stereo unspecified)	0	11	47*	-5	-12	-3
CN(C)CCCOc1ccc2c(c1)Sc1ccccc1CC2=O	4	25	-2	-2	0	24*
C[C@H]1CN([C@@H](C)CO)S(=O)(=O)c2ccc(-c3ccccc3)cc2O[C@H]1CN(C)C(=O)C1CCC1	2	25	-16	-7	4	-4
O=C(NCc1ccco1)C(=O)NCC1OCCN1S(=O)(=O)c1cc(F)ccc1F (stereo unspecified)	1	0	-2	-11	1	16*
CCn1c(SCC(=O)N2CCCC2)nc2c1c(=O)n(C)c(=O)n2C	0	7	-14	-17	9	-7
SMILES	M1 ag parental	M1 PAM parental	M1 antag	CHO-K1 Ca antag	M1 PAM	CHRM1 agonist
CCc1nc2ccc(C(=O)NCCCn3ccnc3)cn2c1N(C)C(=O)C1CCCCC1	0	-8	-3	-9	13	-2
Cc1cccc(C)c1NC(=O)c1csc([C@@H]2O[C@H](CO)[C@H](O)[C@H](O)[C@H]2O)n1	0	20	-22	1	15	0
C/C(=N\NC(=S)NC(C)C)c1ccc(Cl)s1	0	-3	81*	7	-24	-10
COc1cccc(NC(=O)c2ccc(CN3CCN(c4ccccc4)CC3)cc2)c1	1	18	20*	-4	-22	-7
CC1CCN(CC(=O)N2CCN(c3ccccc3)CC2)CC1	0	11	-1	-5	-7	-8
CCN(CC)c1ccc(C2C(C(=O)OCCOC)=C(C)NC3=C2C(=O)CCC3)cc1 (stereo unspecified)	0	23	24	-10	-18	-9
CCN(CC)S(=O)(=O)c1cccc(-c2nnc(SCCOc3ccccc3)o2)c1	1	7	-15	47*	-4	0
CCOC(=O)Cc1c(C)[nH]c(=S)[nH]c1=O	0	11	-13	-3	6	-3
CN(C)Cc1ccccc1Sc1ccc(O)cc1O	0	-3	-12	-2	3	18*
COc1cccc(/C=N/n2c(-c3n[nH]c4c3CCC4)n[nH]c2=S)c1OC	0	-1	76*	-10	-26	-7
CCCCCCOC1(c2ccccc2)OC(=O)c2ccccc21 (stereo unspecified)	-1	16	-7	-3	-1	-6
O=C(c1ccc(Br)o1)N1CCN(C23CC4CC(CC(C4)C2)C3)CC1	0	-12	67*	13	-22	-6
CC(=O)c1cccc(NC(=O)C(C)OC(=O)c2ccc(Br)o2)c1 (stereo unspecified)	0	-3	-10	-16	6	-9
Cc1ccc(N=C2SC(C(=O)NCCc3ccccc3)CC(=O)N2C)cc1C (stereo unspecified)	2	17	14	-9	-17	-7
Cc1ccc(C(O)(CCN2CCCCC2)c2ccccc2)cc1 (stereo unspecified)	0	5	101*	-8	-27	-9
CC(NC(=O)COC(=O)c1cc(Cl)nc(Cl)c1)c1ccccc1 (stereo unspecified)	23*	13	-9	-9	11	5
